Assay results: PubChem BioAssay
For part of these data: Results with a measured potency or affinity are listed apart. The source made the active and inactive calls. Unless noted, no rule for the calls is given here.

Tests used:
[1] = antimalarial activity against Dd2 strain (AID 2302;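 active = growth inhibition above 50% at the single 2 µM test dose, taken to imply half-maximal potency below 2 µM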;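 also: 0% = DMSO untreated growth and 100% = chloroquine plus artemisinin killed control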); details: P. falciparum Dd2 in RBCs, LDH growth readout, 72 h; at 2 µM; hits give high values
[2] = human hepatoma cell viability loss – ATP luminescence, cytotoxicity control for P. falciparum antimalarial project, primary screen (AID 2303;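 active = inhibition above 50%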;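 also: 0% = DMSO wells and 100% = digitonin-killed cells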); details: HepG2 viability, 24-48 h, at 10 µM, hits give high values
[3] = target: L-lactate dehydrogenase (Plasmodium falciparum (isolate CDC / Honduras)) (UniProt Q27743); assay: PfLDH activity inhibition – cell lysate, 3D7 strain, counter-screen for P. falciparum growth inhibition project (AID 2304);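 also: 0% = vehicle and 100% = reference inhibitor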; details: P. falciparum 3D7 crude extract, LDH APAD/NBT absorbance; at 2 µM; hits give high values
[4] = inhibition of 3D7 malaria parasite growth – strain 3D7 (AID 2306);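 also: 0% = DMSO wells and 100% = chloroquine plus artemisinin control wells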; details: P. falciparum 3D7 erythrocytic growth, LDH absorbance, 72 h; at 2 µM; hits give high values
[5] = target: Calcium-dependent protein kinase 1 (Plasmodium falciparum (isolate 3D7)) (UniProt P62344); assay: PfCDPK1 kinase inhibitors, biochemical, TCAMS library (AID 1159585; cut-off not given, nearly all actives have IC50 up to about 0.98 µM;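 also: inhibitors leave more ATP so luminescence rises with inhibition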); details: recombinant PfCDPK1, Kinase-Glo ATP depletion luminescence
[6] = target: Plasmodium falciparum protein kinase 6 (PK6, PF3D7_1337100) (UniProt Q8IDW1); assay: PfPK6 kinase inhibitors, biochemical, TCAMS library (AID 1159586); details: recombinant PfPK6, Kinase-Glo ATP depletion luminescence
[7] = target: Protein kinase 7 (PK7), Plasmodium falciparum 3D7 (PF3D7_0213400) (UniProt Q7YTF7); assay: inhibition of Plasmodium PK7 catalytic activity – biochemical, TCAMS antimalarial set, Kinase-Glo luminescence (AID 1159587); details: recombinant PfPK7, Kinase-Glo ATP depletion luminescence
[8] = target: Calcium-dependent protein kinase 4 (Plasmodium falciparum (isolate 3D7)) (UniProt Q8IBS5); assay: PfCDPK4 kinase inhibitors, biochemical, TCAMS library (AID 1159588; cut-off not given, nearly all actives have IC50 up to about 0.91 µM); details: recombinant PfCDPK4, Kinase-Glo ATP depletion luminescence
Sequence of Calcium-dependent protein kinase 4 (Plasmodium falciparum (isolate 3D7)) (Q8IBS5 whole entry, looked up): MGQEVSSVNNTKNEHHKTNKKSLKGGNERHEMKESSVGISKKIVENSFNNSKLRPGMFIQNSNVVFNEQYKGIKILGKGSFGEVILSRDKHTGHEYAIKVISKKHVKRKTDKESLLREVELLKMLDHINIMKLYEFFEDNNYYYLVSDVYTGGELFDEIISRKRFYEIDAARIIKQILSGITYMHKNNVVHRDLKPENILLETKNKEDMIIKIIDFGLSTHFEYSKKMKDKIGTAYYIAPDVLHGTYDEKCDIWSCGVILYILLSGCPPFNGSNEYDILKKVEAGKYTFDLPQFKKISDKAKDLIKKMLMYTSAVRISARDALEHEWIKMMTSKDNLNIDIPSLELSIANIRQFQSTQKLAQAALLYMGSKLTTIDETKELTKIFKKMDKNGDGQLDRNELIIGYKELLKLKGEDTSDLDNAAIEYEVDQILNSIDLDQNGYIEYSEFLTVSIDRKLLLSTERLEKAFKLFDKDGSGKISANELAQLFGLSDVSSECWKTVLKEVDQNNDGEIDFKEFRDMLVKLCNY

Sequence of Protein kinase 7 (PK7), Plasmodium falciparum 3D7 (PF3D7_0213400) (Q7YTF7 1-343): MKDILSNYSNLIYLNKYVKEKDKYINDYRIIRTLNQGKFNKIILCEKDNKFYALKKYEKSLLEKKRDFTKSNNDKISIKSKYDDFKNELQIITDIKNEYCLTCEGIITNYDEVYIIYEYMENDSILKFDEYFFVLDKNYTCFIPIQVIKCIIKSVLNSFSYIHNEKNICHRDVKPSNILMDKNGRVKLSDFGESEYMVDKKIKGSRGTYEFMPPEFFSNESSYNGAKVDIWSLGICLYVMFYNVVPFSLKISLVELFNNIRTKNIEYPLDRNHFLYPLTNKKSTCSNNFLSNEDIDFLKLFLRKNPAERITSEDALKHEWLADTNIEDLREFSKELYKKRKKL
Sequence of Calcium-dependent protein kinase 1 (Plasmodium falciparum (isolate 3D7)) (P62344 whole entry, looked up): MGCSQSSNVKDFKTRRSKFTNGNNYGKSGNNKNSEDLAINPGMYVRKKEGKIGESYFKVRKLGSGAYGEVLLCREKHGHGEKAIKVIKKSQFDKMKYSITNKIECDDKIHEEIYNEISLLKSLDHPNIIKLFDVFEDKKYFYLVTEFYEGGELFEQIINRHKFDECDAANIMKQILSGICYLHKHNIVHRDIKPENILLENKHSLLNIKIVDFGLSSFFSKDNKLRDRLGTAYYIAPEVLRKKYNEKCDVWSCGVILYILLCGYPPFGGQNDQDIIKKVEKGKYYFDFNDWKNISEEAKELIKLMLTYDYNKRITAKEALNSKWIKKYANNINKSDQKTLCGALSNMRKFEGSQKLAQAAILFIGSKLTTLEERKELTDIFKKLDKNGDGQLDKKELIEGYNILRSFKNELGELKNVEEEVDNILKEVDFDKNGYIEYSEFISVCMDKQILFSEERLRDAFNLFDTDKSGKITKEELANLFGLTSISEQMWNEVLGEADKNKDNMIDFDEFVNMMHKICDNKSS
Sequence of Plasmodium falciparum protein kinase 6 (PK6, PF3D7_1337100) (Q8IDW1 1-305): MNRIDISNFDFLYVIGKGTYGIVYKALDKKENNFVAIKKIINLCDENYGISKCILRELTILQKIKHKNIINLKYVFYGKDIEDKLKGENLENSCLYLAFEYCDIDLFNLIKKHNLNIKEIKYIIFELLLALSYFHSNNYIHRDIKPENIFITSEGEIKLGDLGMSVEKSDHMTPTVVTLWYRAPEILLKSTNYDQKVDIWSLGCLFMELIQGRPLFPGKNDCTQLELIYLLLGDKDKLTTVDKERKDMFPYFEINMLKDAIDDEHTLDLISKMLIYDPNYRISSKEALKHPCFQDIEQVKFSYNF
Sequence of L-lactate dehydrogenase (Plasmodium falciparum (isolate CDC / Honduras)) (Q27743 whole entry, looked up): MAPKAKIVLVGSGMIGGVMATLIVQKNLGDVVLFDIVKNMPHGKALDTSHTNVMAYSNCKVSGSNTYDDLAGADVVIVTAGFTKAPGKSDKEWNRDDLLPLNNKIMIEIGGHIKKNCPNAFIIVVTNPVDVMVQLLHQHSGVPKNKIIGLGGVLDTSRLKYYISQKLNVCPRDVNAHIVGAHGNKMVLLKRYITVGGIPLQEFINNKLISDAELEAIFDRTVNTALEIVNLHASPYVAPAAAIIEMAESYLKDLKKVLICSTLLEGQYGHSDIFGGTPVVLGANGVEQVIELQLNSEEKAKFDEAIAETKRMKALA

CN1CCc2cc(O)c(NS(=O)(=O)c3ccc(-c4ccc(Cl)cc4)cc3)cc2CC1
inactive: growth inhibition [1] 3% | inhibition [2] 7% | inhibition [3] 3% | outcome [5] | outcome [6] | outcome [7] | outcome [8]
active: growth inhibition [4] 104%

O=C(/C=C/c1ccc(Cl)c(Cl)c1)NCCCCCN1CCC(c2c[nH]c3ccccc23)CC1
inactive: growth inhibition [1] 7% | inhibition [2] 33% | inhibition [3] -2% | outcome [5] | outcome [6] | outcome [7] | outcome [8]
active: growth inhibition [4] 99%

CC(C)(C)c1cc(Cn2ccnc2)cc(C(C)(C)C)c1O
inactive: growth inhibition [1] 3% | inhibition [2] 4% | inhibition [3] -2% | outcome [5] | outcome [6] | outcome [7] | outcome [8]
active: growth inhibition [4] 85%
